Here are results for eight molecules from PubChem BioAssay (NCI).

This is part of a sample that, as a whole, favours compounds with a hit. Of some 83,000 tested, about 20% had one in any assay.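 How to read the values: 0–100, growth inhibition (40 = 60% inhibited); 0, no net growth; -100 to 0, cell death (-40 = 40% of starting cells died; -100 = all dead).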 A number with no mark means an inactive call. Calls of active or inactive are those of the source. How the source made its calls: active means growth percent below 10; inactive means the rest.

Common to all, as to assay: NCI-60 one-dose screen, 48 h (100 = growth as untreated, 0 = no growth, -100 = all killed)
Common to all, as to details: 10 µM

For experiment [1], the system named is HCT-15 colon.
Experiment [2] has as its system HT29 colon.
Experiment [3] concerns SNB-75 CNS.
Experiment [4] deals with SNB-19 CNS.
Experiment [5] has as its system U251 CNS.
The test system of experiment [6] is PC-3 prostate.
The subject of experiment [7] is SK-MEL-5 melanoma.
Experiment [8] has as its system UACC-62 melanoma.
For experiment [9], the system named is LOX IMVI melanoma.
For experiment [10], the system named is SK-MEL-28 melanoma.
The subject of experiment [11] is SK-MEL-2 melanoma.
The test system of experiment [12] is EKVX NSCLC.
In experiment [13] the test system is SN12C renal.
Experiment [14] concerns UO-31 renal.
The test system of experiment [15] is TK-10 renal.
Experiment [16] concerns ACHN renal.
The test system of experiment [17] is CAKI-1 renal.
In experiment [18] the test system is A498 renal.
Experiment [19] deals with CCRF-CEM leukemia.
Experiment [20] concerns MOLT-4 leukemia.

Consider `Cc1ccc(-c2ccc(SCC(=O)Nc3ccc(S(N)(=O)=O)cc3Br)nn2)cc1`, for which the growth is 9.74% (active) in experiment [1]; 11.4% in experiment [2]; 68% in [3]; 39.5% in experiment [4]; -45.8% (active) in experiment [5]; 18.4% in experiment [6]. Also, the growth in experiment [7] is 68.4%; in experiment [8], 60%; in experiment [9], -66.4% (active); in experiment [10], 60.9%; in experiment [11], 80.6%; in experiment [12] it was 62.5%. The growth in experiment [13] is 39.5%; in experiment [14] it was 70.6%; in experiment [15] it was 84.7%; in experiment [16] it was 11.7%; in experiment [17], 56.9%; in experiment [18], 87.2%. Further, the figures for the growth in experiment [19] and in experiment [20] were 93.4% and 89.9%, respectively.
Take `O=C1c2ccccc2C(=O)c2c1c(C(=O)c1ccc(Cl)cc1)n1c2ccc2c3ccccc3ccc21`: the growth in experiment [1] was 103%; in experiment [2], 109%; in experiment [3], 86.7%; in [4] it was 96.1%; in experiment [5], 110%; in experiment [6], 94.8%. The growth in experiment [7] is 99.9%; in [8], 96.9%; in [9], 90.2%; in [10] it was 108%; in [11], 107%; in experiment [12] it was 97.1%. Further, the growth is 103% in [13]; 69.8% in [14]; 108% in [15]; 82.1% in [16]; 92.5% in experiment [17]; 144% in [18]. The growth in [19] was 102%; in [20], 107%.
Consider `O=C(Nc1ccc(F)c(Cl)c1)c1cc(-c2ccc(F)cc2F)ccc1O`, for which the growth is -18.7% (active) in experiment [1]; 26.8% in experiment [2]; -20.9% (active) in experiment [3]; 13% in [4]; 11.5% in [5]; 1.28% (active) in [6]. Besides, the growth in experiment [7] is -90.6% (active); in [8] it was -54.6% (active); in [9], -57.2% (active); in [10] it was -16.2% (active); in experiment [11] it was -69.2% (active); in experiment [12], -5.82% (active). Further, the growth is -17.3% (active) in experiment [13]; -5.93% (active) in experiment [14]; 19.1% in [15]; -13.4% (active) in experiment [16]; -18.2% (active) in experiment [17]; -21% (active) in [18]. Besides, the growth in experiment [19] was 0.694% (active); in [20] it was -21.1% (active).
Turning to `Nc1cc(-c2cccc(C(=O)NCc3ccc4c(c3)OCO4)c2)ccn1`, the growth was 95.8% in [1]; 111% in [2]; 86% in [3]; 95.2% in experiment [4]; 92.2% in experiment [5]; 103% in [6]. In addition, the growth in experiment [7] was 91.7%; in [8], 93.4%; in [9] it was 89.5%; in [10] it was 103%; in experiment [11], 105%; in experiment [12], 76.8%. Further, the growth is 104% in experiment [13]; 71.9% in experiment [14]; 103% in [15]; 97% in experiment [16]; 92.3% in experiment [17]; 106% in [18]. Further, the growth in experiment [19] is 98.9%; in experiment [20], 91.1%.
Regarding `CCOc1ccc(/C=N/NC(=O)Cn2nc(Cc3ccc([N+](=O)[O-])cc3)c3onc(C)c3c2=O)cc1`, the growth in experiment [1] was 33.7%; in [2] it was 34.6%; in experiment [3], 6.05% (active); in experiment [4], -6.58% (active); in [5], -66% (active); in [6], 23.1%. Moreover, the growth in experiment [7] was 27.7%; in experiment [8] it was 49.9%; in experiment [9], -63.5% (active); in experiment [10], 49.7%; in experiment [11], 51.9%; in experiment [12], 16.3%. The growth is 11.2% in experiment [13]; -48.1% (active) in experiment [14]; -12.2% (active) in experiment [15]; -68% (active) in experiment [16]; -9.88% (active) in experiment [17]; 45.1% in experiment [18]. Besides, the growth in [19] is 89.3%; in experiment [20], 75.7%.
In the case of `COc1ccc(OC)c(-c2cc(-c3c[nH]c4ccccc34)nc(N)c2C#N)c1`, the growth in experiment [1] is 1.05% (active); in experiment [2] it was -12.6% (active); in experiment [3], -8.84% (active); in experiment [4], 11.6%; in [5], -1.3% (active); in experiment [6] it was 13.1%. Moreover, the growth in experiment [7] was -84.8% (active); in [8], -8.1% (active); in experiment [9], -65.8% (active); in experiment [10] it was 4.59% (active); in experiment [11], -18.3% (active); in experiment [12], 13.7%. The growth was 2.5% (active) in experiment [13]; -15.5% (active) in experiment [14]; 37.4% in experiment [15]; 8.49% (active) in experiment [16]; 7.28% (active) in [17]; 2.72% (active) in experiment [18]. The growth in experiment [19] is 8.99% (active); in experiment [20], 7.55% (active).
On to `N#C/C(=C\c1ccc(N(c2ccccc2)c2ccccc2)cc1)C(N)=O`, for which the growth in [1] was 65.1%; in experiment [2] it was 30.5%; in [3], 95.4%; in [4], 77%; in [5], 32.5%; in [6] it was 61%. Further, the growth is 31.2% in experiment [7]; -47.3% (active) in [8]; 79% in experiment [9]; 104% in [10]; 23.5% in [11]; 90.2% in experiment [12]. The growth in [13] was 90.5%; in experiment [14], 49.9%; in experiment [15] it was -37.7% (active); in experiment [16] it was 88%; in experiment [17], -24% (active); in experiment [18], -99.8% (active). Moreover, the growth is 59.9% in experiment [19] and 56% in experiment [20].
Consider `Cc1cc(C)nc(NS(=O)(=O)c2ccc(N/C(N)=N/c3nccc(-c4ccccc4)n3)cc2)n1`, for which the growth was 59.4% in experiment [1]; 83.5% in [2]; 88.3% in [3]; 77.8% in [4]; 77.6% in experiment [5]; 65.4% in experiment [6]. For the same molecule, the growth in [7] is 46.3%; in [8], 59%; in experiment [9], 39.4%; in experiment [10], 74.5%; in experiment [11] it was 89.5%; in experiment [12], 43%. Moreover, the growth is 73.6% in experiment [13]; 34.7% in [14]; 76.4% in experiment [15]; 61.7% in [16]; 43.6% in experiment [17]; 71.2% in experiment [18]. The growth in [19] is 67.7%; in experiment [20], 38.8%.
